The results in this text go back to PubChem BioAssay AID2549 (National Center for Advancing Translational Sciences (NCATS), 2010).

Values joined by “and” are separate entries in the source; they are usually repeats but may differ in a detail not shown here. Equal values may be shown once. In all, about 240,000 compounds went through this assay and about 1,300 (0.54%) were called active. A call without a number means that no potency is given here. Inconclusive results (about 1%) are left out. The call rests on the fitted dose curve; in most records, active means well fitted inhibition curve with a large enough effect; inconclusive means small, poorly fitted or top-dose-only effect; inactive means flat fitted curve, though single readings scatter. For the sample, actives were picked, then their nearest neighbours and some compounds at random. A structure can be active in one record and inactive in another.
Potency means the concentration at half of the fitted maximal effect.

The target of this test is ATP-dependent DNA helicase Q1 (Homo sapiens) (UniProt P46063). As to the kind of experiment: qHTS Assay for Inhibitors of RecQ-Like Dna Helicase 1 (RECQ1). Further: nearly all actives have a fitted effect of over 30% in size. To be noted: RECQ1 DNA unwinding, red fluorescence kinetic read; series mostly up to 57.3 µM. In a few lines: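 50 nM RECQ1T1 preincubated 15 min with compound in Tris pH 8.0 buffer with MgCl2, DTT, Tween-20 and 2.5 ug/ml poly(dI-dC); started with 200 nM TAMRA/BHQ-2 forked duplex and 2 mM ATP. Unwinding read as fluorescence (525/598 nm), two reads 2 h apart.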
ATP-dependent DNA helicase Q1 (Homo sapiens), sequence (P46063 whole entry, looked up): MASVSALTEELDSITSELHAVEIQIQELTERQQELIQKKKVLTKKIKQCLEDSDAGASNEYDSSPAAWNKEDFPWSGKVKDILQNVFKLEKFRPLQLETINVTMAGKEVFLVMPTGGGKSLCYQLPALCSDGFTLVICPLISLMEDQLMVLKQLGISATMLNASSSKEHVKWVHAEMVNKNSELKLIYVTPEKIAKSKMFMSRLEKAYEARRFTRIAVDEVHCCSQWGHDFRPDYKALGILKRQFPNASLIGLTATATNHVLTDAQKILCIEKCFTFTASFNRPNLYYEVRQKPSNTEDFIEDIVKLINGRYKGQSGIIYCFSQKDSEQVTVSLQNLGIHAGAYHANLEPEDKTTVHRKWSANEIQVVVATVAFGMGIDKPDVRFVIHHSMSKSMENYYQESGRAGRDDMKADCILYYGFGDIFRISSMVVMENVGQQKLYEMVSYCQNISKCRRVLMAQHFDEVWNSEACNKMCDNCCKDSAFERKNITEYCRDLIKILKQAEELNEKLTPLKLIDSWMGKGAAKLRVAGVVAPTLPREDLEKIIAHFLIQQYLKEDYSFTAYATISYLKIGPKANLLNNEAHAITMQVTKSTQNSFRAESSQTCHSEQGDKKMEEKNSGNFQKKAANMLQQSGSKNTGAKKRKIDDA
In general terms: qHTS replaces the single test concentration by a dilution series.
As for `CC/C=C/C(=O)N1CC2(CC(c3cccc(NC(=O)CC)c3)=NO2)C[C@H]1C(N)=O` (stereo partly drawn), the Potency entry was “inactive”. `NCCCCC(N)C(=O)O` (stereo not drawn): the Potency result was “inactive”. Regarding `C=CCCN(C(Cc1ccccc1)C(=O)OC)S(=O)(=O)c1cc(Br)ccc1Br` (stereo not drawn), the Potency result was “inactive”. For `O=C(c1cc2c(s1)CCC2)N1CCN(c2ccccc2)CC1` the value was 11.2 µM (active). With `O=C(O)c1cccc(N2C(=O)Nc3ccccc3N2O)c1`, the Potency result is “inactive”. For the compound `CCOC(=O)C(CC)/C(C)=N\NC(=O)c1cccc(C)c1` (stereo not drawn), the Potency entry is “inactive”. For `O=C(CCCN1C(=O)/C(=C/c2ccco2)SC1=S)Nc1ccccc1` the value was “inactive”; for `C/C=C\C=C\C(=O)N1CC2(CC(c3cccc(NC(=O)/C(C)=C\C)c3)=NO2)C[C@H]1C(N)=O` (stereo partly drawn), 20 µM (active); for `Cc1ccc(S(=O)(=O)N2CCC(=O)N([C@H](COCc3ccccc3)Cc3ccccc3)CC2)cc1`, “inactive”. For `COc1ccc(C[C@H](C(=O)O)N2C(=O)c3ccc(C(=O)O)cc3C2=O)cc1` the value was “inactive”; for `CCOC(=O)CC1C(=O)NCCN1C(=O)COc1ccc(Br)cc1C` (stereo not drawn), “inactive”. For `CCOC(=O)CC1C(=O)NCCN1c1nc2c(C)cccn2c(=O)c1/C=C1\SC(=S)N(C(C)CC)C1=O` (stereo not drawn) the value was 35.5 µM (active); for `CCN1C(=O)c2cccc3c(N)ccc1c23`, “inactive”; for `O=C(NCc1ccccn1)c1cc(-c2ccccc2Cl)on1`, “inactive”. In the case of `Cc1cc(=O)[nH]c(SCC(=O)Nc2ccc(Br)cc2)n1`, the Potency result was “inactive”. For `CCc1ccc2nc3sc(C(=O)Nc4nnc(CC)s4)c(N)c3cc2c1` the value was 31.6 µM (active). For `Cc1cccn2c(=O)c(/C=C3\SC(=S)N(CC(C)C)C3=O)c(NCCCOC(C)C)nc12` the value was “inactive”. For `COc1ccc2c(=O)cc(-c3ccccc3)oc2c1O` the value was “inactive”. As to `Cc1cc(N(C)C)nc(Cl)n1`, the Potency result was “inactive”. For `CCC1(CC)C(=O)C2=C3C1[C@H](C(=O)OC)C=C(C(=O)OC)C[C@H]3[C@H]1C(=O)N(Cc3ccccc3)C(=O)[C@H]1[C@H]2C` (stereo partly drawn), the Potency result was “inactive”. Consider `O=C1c2ccccc2C(=O)N1CCCc1nc(-c2ccccc2)no1`, for which the Potency entry is “inactive”. For `CCOC(=O)C(C)Sc1nnc(CSc2nc3nc(C)cc(C)n3n2)o1` (stereo not drawn) the value was “inactive”; for `Nc1nc2c(ncn2[C@@H]2O[C@H](COP(=O)(O)OP(=O)(O)OP(=O)(O)O)[C@@H](O)C2O)c(=O)[nH]1` (stereo partly drawn), “inactive”. For `c1ccc(CN2CCC(N=C3NN=C(c4ccc5c(c4)OCCO5)CS3)CC2)cc1` the value was “inactive”; for `O=C(COC(=O)CCC(=O)c1cccs1)NCc1ccco1`, 7.94 µM (active). For `CCCCc1nn(-c2ccccc2C(F)(F)F)c(=O)n1Cc1ccc(-c2ccccc2S(=O)(=O)NC(=O)c2sccc2C)cc1` the value was “inactive”; for `CCOc1ccccc1/C=c1\sc2nc(-c3ccco3)nn2c1=O`, “inactive”. In the case of `Nc1ccc2nc3c(=O)[nH]c(=S)[nH]c3nc2c1`, the Potency is 7.94 µM (active). For `Cc1ccc(C)n1C(Cc1ccccc1)C(=O)O` (stereo not drawn) the value was 12.6 µM (active).

As for `O=c1cc(-c2ccc(O)cc2)oc2c([C@@H]3O[C@H](CO)[C@@H](O)[C@H](O)[C@H]3O)c(O)cc(O)c12`, the Potency result is “inactive”. Turning to `O=C(N/N=C/c1c(Cl)[nH]c2ccccc12)c1sc2ccccc2c1Cl`, the Potency entry was “inactive”.

As to `COc1ccc(OC)c(C(=O)c2ccc(C(=O)N3CCN(Cc4csc(C)n4)CC3)cc2)c1`, the Potency entry is “inactive”. Consider `OCCC(O)CO` (stereo not drawn), for which the Potency result is “inactive”. Regarding `CS(=O)(=O)c1ccc2c(c1)SC1=NC(=O)/C(=C/c3ccco3)C(=N)N12`, the Potency was 28.2 µM (active). Regarding `Cc1ccc(NC(=O)CSc2nc(CSc3ccc(C)cc3)cc(=O)[nH]2)cc1`, the Potency result was “inactive”. In the case of `CC12CCC(C(=O)N(c3cccc(Cl)c3)C1=O)C2(C)C` (stereo not drawn), the Potency entry was “inactive”. On to `O=c1cc(CCl)nc2scc(-c3ccccc3)n12`, for which the Potency result was “inactive”. Regarding `O=c1c(O)c(Br)ccc2c(Br)c(O)c(O)c(O)c12`, the Potency was 3.16 µM (active). For `CC1=C(/C=C/C(C)=C/C=C/C(C)=C/C=C/C=C(C)/C=C/C=C(C)/C=C/C(=O)[C@]2(C)C[C@@H](O)CC2(C)C)C(C)(C)C[C@H](O)C1` the value was “inactive”. Consider `O=P(O)(O)C(O)c1ccc2ccccc2c1` (stereo not drawn), for which the Potency entry is “inactive”.

For the compound `COC(=O)c1ccc([C@@H](O)[C@H](C)C(=O)CC(=O)OC(C)(C)C)cc1`, the Potency entry is “inactive”. In the case of `Oc1ccc(N=Cc2sc3ccccc3c2Cl)cc1`, the Potency was 8.91 µM (active). For `NC(=O)COC(=O)/C=C/c1ccc2ccccc2n1`, the Potency entry was “inactive”. For the compound `CCOP(=O)(OCC)C(Nc1cccc(C)c1)c1ccc(F)cc1` (stereo not drawn), the Potency entry was “inactive”. For `CCCN1CCC(=O)N(C(CSc2ccc(C)cc2)Cc2ccccc2)CC1` (stereo not drawn) the value was “inactive”. As to `C[C@H]1CCC[C@@]2(C)CCCC[C@]12O`, the Potency result is “inactive”. For `Cc1cccc(-n2nc3c(c2NC(=O)c2ccc(Br)o2)CSC3)c1C` the value was 35.5 µM (active); for `Oc1ccc(N=Cc2c(O)ccc3ccccc23)cc1`, “inactive”.

For `Cc1ccc(C)c(CSc2nc(-c3ccco3)nc3c2c(=O)n(C)c(=O)n3C)c1`, the Potency entry is “inactive”. For `Cc1ccc(N=C2NC(=O)/C(=C/C=C/c3ccco3)S2)cc1C` the value was 22.4 µM (active); for `COc1cc(OC)c2c(C)cc(=O)oc2c1C(CCN1CCCCC1)c1ccc(N(C)C)cc1` (stereo not drawn), “inactive”. On to `O=c1nc2s/c(=C\c3ccco3)c(=O)n2nc1Cc1ccccc1`, for which the Potency was 5.01 µM (active). For `Oc1ccc(-c2c(-c3ccccc3)nn3c(C(F)(F)F)cc(C(F)(F)F)nc23)cc1` the value was “inactive”; for `CCOC(=O)c1ccc[n+](CC(=O)Nc2ccccc2OC(F)F)c1`, “inactive”. For `O=C(Nc1ccc(Cl)cc1)Nc1nnc(/C=C/c2ccccc2)s1` the value was “inactive”.

Take `c1ccc(CSc2nnc(-c3ccco3)c(-c3ccco3)n2)cc1`: the Potency is 11.2 µM (active).

On to `CC(C)C(=O)N1CCC2(CC1)Oc1ccc(F)cc1C(=O)C21CC(c2ccccc2)=NO1` (stereo not drawn), for which the Potency entry is “inactive”.

For the compound `CC(Cc1ccccc1)C(=O)N(C)Cc1ccccc1` (stereo not drawn), the Potency result was “inactive”. As for `NS(=O)(=O)c1ccc(NC(=O)COC(=O)CCc2c[nH]c3ccccc23)cc1`, the Potency entry was “inactive”. For `CC(C)c1cnc(NC(=O)Cc2ccccc2)s1` the value was “inactive”; for `O=C(Nc1ccc2nccnc2c1)c1ccco1`, “inactive”.

As to `COc1ccc(Cl)cc1C(=O)NNC(=S)NC1CCCC1`, the Potency result was “inactive”. With `S=c1[nH]c2ccccc2c2ccccc12`, the Potency result is “inactive”.

On to `CC(=O)OCC(NC(=O)C(Cc1ccccc1)NC(=O)OC(C)(C)C)C1OC(n2ccc(=O)[nH]c2=O)C(OC(C)=O)C1OC(C)=O` (stereo not drawn), for which the Potency result was “inactive”. `O=c1ccn([C@@H]2O[C@H](COP(=O)(O)OP(=O)(O)OP(=O)(O)O)[C@@H](O)[C@H]2O)c(=O)[nH]1`: the Potency result is “inactive”.

With `C[C@@H]1O[C@@H](OC[C@H]2O[C@@H](Oc3cc(O)c4c(c3)O[C@H](c3ccc(O)c(O)c3)CC4=O)[C@H](O)[C@@H](O)[C@@H]2O)[C@H](O)[C@H](O)[C@H]1O`, the Potency entry was “inactive”. As to `CCCn1c(C(O)c2ccc(OCC)cc2)nc2ccccc21` (stereo not drawn), the Potency result is “inactive”.

As to `Cc1cccc(NC(=O)CN2C(=O)c3ccccc3C2=O)c1C`, the Potency entry is “inactive”.

Take `Cc1ccc(SCC(CC(C)C)N2CCN(CCc3ccccc3)CCC2=O)cc1` (stereo not drawn): the Potency result was “inactive”. Consider `Cc1ccc(-c2cc(C(=O)N/N=C/C=C/c3ccco3)c3ccccc3n2)cc1C`, for which the Potency result was “inactive”. For `CCCCCC(O)c1cccc(OCc2ccc3ccccc3n2)c1` (stereo not drawn) the value was “inactive and 28.2 µM (active)”.

With `CCCCCOC(=O)NCCOC(=O)Nc1ccc(C(=O)OCC)cc1`, the Potency result was “inactive”. For `Cc1sc2nc(CSCC(=O)Nc3c(Cl)cccc3Cl)[nH]c(=O)c2c1C` the value was “inactive”; for H-EHIPA-OH, “inactive”. As to `CC(C)(C)[C@H]1C=C(C(=O)NCc2ccccc2)O[C@@H](OCc2ccc(CO)cc2)C1`, the Potency entry was “inactive”. For the compound `N#C/C(=C\c1ccc(O)c(O)c1)C(N)=O`, the Potency entry was “inactive”.

`CCCN1CCC(=O)N(C(CSc2ccc(OC)cc2)Cc2ccccc2)CC1` (stereo not drawn): the Potency entry was “inactive”. Consider `O=c1[nH]c(=O)c2nc3ccccc3nc2[nH]1`, for which the Potency result is “inactive”.
